In paper PMC5540273 (PLoS ONE, 2017):
“And” between values parts separate entries of the source, which are not always exact repeats. Equal values may be shown once. Read-outs that look alike come from different tables or passages of the source.

Key:
MKK7 = settings: concentration: 1 μM, replicates: in singlicate, n = 1
MKNK1 = settings: concentration: 1 μM, replicates: in singlicate; n = 1
MKNK2 = settings: concentration: 1 μM, replicates: in singlicate, n = 1
MLCK = tested on: T1, MLCK; settings: concentration: 1 μM, replicates: in singlicate; n = 1
T1 construct: gene MYLK3

MLK1 = tested on: T2, MLK1; settings: concentration: 1 μM, replicates: in singlicate; n = 1
T2 construct: gene MAP3K9

MLK2 = settings: concentration: 1 μM, replicates: in singlicate, n = 1
MLK3 = settings: concentration: 1 μM, replicates: in singlicate; n = 1
MRCKA = settings: concentration: 1 μM, replicates: in singlicate, n = 1
MRCKB = tested on: T3, MRCKB; settings: concentration: 1 μM, replicates: in singlicate, n = 1
T3 construct: gene CDC42BPB

MST1R = settings: concentration: 1 μM, replicates: in singlicate, n = 1
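Note: KINOMEscan kinase panel screen.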

Fc1ccc(-c2nn3c(OCC(F)(F)F)cccc3c2-c2ccncc2)cc1 [GW514784] was tested, and the “%Inh” value (MKK7) was 0%, the “%Inh” value (MKNK1) was 0% and the “%Inh” value (MKNK2) was 0%. The “%Inh” value (MLCK) was 0%, the “%Inh” value (MLK1) was 0% and the “%Inh” value (MLK2) was 0%. For the same molecule, the “%Inh” value (MLK3) was 0%, the “%Inh” value (MRCKA) was 24% and the “%Inh” value (MRCKB) was 32%. For the same molecule, the “%Inh” value (MST1R) was 13%.
Cl.Cl.Cl.Fc1ccc(-c2ncn(C3CCNCC3)c2-c2ccnc(Nc3ccccc3)n2)cc1 [SB-238039] was tested, and the “%Inh” value (MKK7; 1 µM) was 23% and 0%, the “%Inh” value (MKNK1) was 0% and the “%Inh” value (MKNK2; 1 µM) was 0% and 29%. The “%Inh” value (MLCK) was 0%, the “%Inh” value (MLK1) was 0% and the “%Inh” value (MLK2; 1 µM) was 40% and 6%. For the same molecule, the “%Inh” value (MLK3) was 0%, the “%Inh” value (MRCKA; 1 µM) was 90.3% and 71% and the “%Inh” value (MRCKB; 1 µM) was 75% and 92.8%. The “%Inh” value (MST1R; 1 µM) was 0% and 40%.
In the case of Cc1c(Cn2c(C)nn3c(=O)cc(N4CCOC(C)C4)nc23)cccc1C(F)(F)F (stereo not drawn) [GSK2344444], the “%Inh” value (MKK7) is reported as 0%, the “%Inh” value (MKNK1) is reported as 0% and the “%Inh” value (MKNK2) is reported as 7%. The “%Inh” value (MLCK) was 2%, the “%Inh” value (MLK1) was 0% and the “%Inh” value (MLK2) was 0%. The “%Inh” value (MLK3) was 13%, the “%Inh” value (MRCKA) was 0% and the “%Inh” value (MRCKB) was 0%. For the same molecule, the “%Inh” value (MST1R) was 28%.
With Cc1cn2c(=O)cc(N3CCOCC3)nc2n1Cc1cccc(Cl)c1Cl [GSK2334006] the “%Inh” value (MKK7) was 29%, the “%Inh” value (MKNK1) was 2% and the “%Inh” value (MKNK2) was 10%. The “%Inh” value (MLCK) was 0%, the “%Inh” value (MLK1) was 0% and the “%Inh” value (MLK2) was 2%. For the same molecule, the “%Inh” value (MLK3) was 38%, the “%Inh” value (MRCKA) was 6% and the “%Inh” value (MRCKB) was 8%. The “%Inh” value (MST1R) was 28%.
For O=C(NCCNc1ccnc(Nc2ccc(F)cc2)n1)Nc1ccccc1F [GSK1379880], the “%Inh” value (MKK7) was 0%, the “%Inh” value (MKNK1) was 0% and the “%Inh” value (MKNK2) was 5%. The “%Inh” value (MLCK) was 0%, the “%Inh” value (MLK1) was 0% and the “%Inh” value (MLK2) was 0%. For the same molecule, the “%Inh” value (MLK3) was 0%, the “%Inh” value (MRCKA) was 21% and the “%Inh” value (MRCKB) was 3%. The “%Inh” value (MST1R) was 50%.
O=c1cc(N2CCOCC2)nc2n(Cc3cccc(C(F)(F)F)c3)ccn12 [GSK2297543] was tested, and the “%Inh” value (MKK7) was 0%, the “%Inh” value (MKNK1) was 0% and the “%Inh” value (MKNK2) was 0%. For the same molecule, the “%Inh” value (MLCK) was 0%, the “%Inh” value (MLK1) was 0% and the “%Inh” value (MLK2) was 14%. For the same molecule, the “%Inh” value (MLK3) was 19%, the “%Inh” value (MRCKA) was 0% and the “%Inh” value (MRCKB) was 0%. For the same molecule, the “%Inh” value (MST1R) was 12%.
For c1ccc(-c2cc(-c3c[nH]nc3-c3ccccn3)ccn2)cc1 [GW576604], the “%Inh” value (MKK7) was 0%, the “%Inh” value (MKNK1) was 5% and the “%Inh” value (MKNK2) was 0%. The “%Inh” value (MLCK) was 9%, the “%Inh” value (MLK1) was 6% and the “%Inh” value (MLK2) was 0%. The “%Inh” value (MLK3) was 0%, the “%Inh” value (MRCKA) was 4% and the “%Inh” value (MRCKB) was 0%. The “%Inh” value (MST1R) was 34%.
For COC(=O)Nc1nc2cc(Oc3ccc(NC(=O)Nc4cc(F)ccc4F)cc3)ccc2[nH]1.Cl [GW701424], the “%Inh” value (MKK7) was 0%, the “%Inh” value (MKNK1) was 23% and the “%Inh” value (MKNK2) was 12%. For the same molecule, the “%Inh” value (MLCK) was 0%, the “%Inh” value (MLK1) was 0% and the “%Inh” value (MLK2) was 0%. For the same molecule, the “%Inh” value (MLK3) was 0%, the “%Inh” value (MRCKA) was 16% and the “%Inh” value (MRCKB) was 0%. For the same molecule, the “%Inh” value (MST1R) was 29%.
In the case of O=C(NCCNc1ccnc(Nc2ccc(F)cc2)n1)c1cc2ccccc2s1 [GSK1379874], the “%Inh” value (MKK7) is reported as 0%, the “%Inh” value (MKNK1) is reported as 2% and the “%Inh” value (MKNK2) is reported as 0%. The “%Inh” value (MLCK) was 0%, the “%Inh” value (MLK1) was 6% and the “%Inh” value (MLK2) was 0%. For the same molecule, the “%Inh” value (MLK3) was 17%, the “%Inh” value (MRCKA) was 13% and the “%Inh” value (MRCKB) was 0%. For the same molecule, the “%Inh” value (MST1R) was 30%.
O=C(Nc1n[nH]c2cc(-c3cccc(F)c3)ccc12)C1CC1 [SB-735464] was tested, and the “%Inh” value (MKK7) was 19%, the “%Inh” value (MKNK1) was 0% and the “%Inh” value (MKNK2) was 29%. For the same molecule, the “%Inh” value (MLCK) was 35%, the “%Inh” value (MLK1) was 0% and the “%Inh” value (MLK2) was 0%. The “%Inh” value (MLK3) was 4%, the “%Inh” value (MRCKA) was 4% and the “%Inh” value (MRCKB) was 0%. For the same molecule, the “%Inh” value (MST1R) was 15%.
In the case of CNc1ncnc2[nH]ncc12 [SKF-18355], the “%Inh” value (MKK7) is reported as 0%, the “%Inh” value (MKNK1) is reported as 0% and the “%Inh” value (MKNK2) is reported as 0%. The “%Inh” value (MLCK) was 1%, the “%Inh” value (MLK1) was 1% and the “%Inh” value (MLK2) was 0%. For the same molecule, the “%Inh” value (MLK3) was 2%, the “%Inh” value (MRCKA) was 0% and the “%Inh” value (MRCKB) was 0%. For the same molecule, the “%Inh” value (MST1R) was 0%.
In the case of Cc1cccc(-c2nc(Nc3ccc4ncsc4c3)c3ccccc3n2)n1 [GW867588], the “%Inh” value (MKK7) is reported as 0%, the “%Inh” value (MKNK1) is reported as 16% and the “%Inh” value (MKNK2) is reported as 0%. The “%Inh” value (MLCK) was 0%, the “%Inh” value (MLK1) was 7% and the “%Inh” value (MLK2) was 20%. The “%Inh” value (MLK3) was 1%, the “%Inh” value (MRCKA) was 2% and the “%Inh” value (MRCKB) was 33%. The “%Inh” value (MST1R) was 0%.
CC(C)(C)n1cnc2c(N)ncnc21 [SKF-97359] was tested, and the “%Inh” value (MKK7) was 21%, the “%Inh” value (MKNK1) was 54% and the “%Inh” value (MKNK2) was 0%. The “%Inh” value (MLCK) was 0%, the “%Inh” value (MLK1) was 0% and the “%Inh” value (MLK2) was 0%. For the same molecule, the “%Inh” value (MLK3) was 0%, the “%Inh” value (MRCKA) was 0% and the “%Inh” value (MRCKB) was 0%. The “%Inh” value (MST1R) was 0%.
In the case of COc1ccc(Nc2nccc(N3CCC(NC(=O)Nc4cc(C)ccc4C)C3)n2)cc1 (stereo not drawn) [GSK1379741], the “%Inh” value (MKK7) is reported as 28%, the “%Inh” value (MKNK1) is reported as 0% and the “%Inh” value (MKNK2) is reported as 5%. The “%Inh” value (MLCK) was 11%, the “%Inh” value (MLK1) was 0% and the “%Inh” value (MLK2) was 0%. For the same molecule, the “%Inh” value (MLK3) was 0%, the “%Inh” value (MRCKA) was 24% and the “%Inh” value (MRCKB) was 0%. For the same molecule, the “%Inh” value (MST1R) was 55%.
O=C(Nc1cccc(-c2nn3ncccc3c2-c2ccnc(Nc3cccc(C(F)(F)F)c3)n2)c1)c1c(F)cccc1F [GSK299495] was tested, and the “%Inh” value (MKK7) was 0%, the “%Inh” value (MKNK1) was 0% and the “%Inh” value (MKNK2) was 24%. For the same molecule, the “%Inh” value (MLCK) was 11%, the “%Inh” value (MLK1) was 0% and the “%Inh” value (MLK2) was 0%. For the same molecule, the “%Inh” value (MLK3) was 0%, the “%Inh” value (MRCKA) was 58% and the “%Inh” value (MRCKB) was 68%. The “%Inh” value (MST1R) was 44%.
COc1cc2c(cc1OCCN1CCN(C)CC1)ncc1c3ccc(C#N)cc3[nH]c21 was tested, and the “%Inh” value (MKK7) was 0%, the “%Inh” value (MKNK1) was 99.4% and the “%Inh” value (MKNK2) was 99.7%. For the same molecule, the “%Inh” value (MLCK) was 98.8%, the “%Inh” value (MLK1) was 0% and the “%Inh” value (MLK2) was 0%. The “%Inh” value (MLK3) was 20%, the “%Inh” value (MRCKA) was 10% and the “%Inh” value (MRCKB) was 0%. For the same molecule, the “%Inh” value (MST1R) was 7%.
In the case of NS(=O)(=O)c1cccc(-c2ccc3nccc(-c4cccc(S(N)(=O)=O)c4)c3c2)c1 [GW867253], the “%Inh” value (MKK7) is reported as 0%, the “%Inh” value (MKNK1) is reported as 0% and the “%Inh” value (MKNK2) is reported as 0%. The “%Inh” value (MLCK) was 0%, the “%Inh” value (MLK1) was 0% and the “%Inh” value (MLK2) was 41%. For the same molecule, the “%Inh” value (MLK3) was 0%, the “%Inh” value (MRCKA) was 3% and the “%Inh” value (MRCKB) was 7%. For the same molecule, the “%Inh” value (MST1R) was 0%.
In the case of CN(C(=O)c1ccc(-c2cc(-c3c[nH]nc3-c3ccccn3)ccn2)cc1)C1CCOCC1 [GW810083], the “%Inh” value (MKK7) is reported as 0%, the “%Inh” value (MKNK1) is reported as 0% and the “%Inh” value (MKNK2) is reported as 37%. The “%Inh” value (MLCK) was 0%, the “%Inh” value (MLK1) was 0% and the “%Inh” value (MLK2) was 0%. The “%Inh” value (MLK3) was 0%, the “%Inh” value (MRCKA) was 4% and the “%Inh” value (MRCKB) was 10%. The “%Inh” value (MST1R) was 0%.
Cc1cccc(-c2nc(-c3ccc(S(C)(=O)=O)cc3)sc2-c2ccncc2)c1 was tested, and the “%Inh” value (MKK7) was 20%, the “%Inh” value (MKNK1) was 0% and the “%Inh” value (MKNK2) was 13%. For the same molecule, the “%Inh” value (MLCK) was 0%, the “%Inh” value (MLK1) was 0% and the “%Inh” value (MLK2) was 33%. For the same molecule, the “%Inh” value (MLK3) was 27%, the “%Inh” value (MRCKA) was 0% and the “%Inh” value (MRCKB) was 0%. The “%Inh” value (MST1R) was 23%.
For Cc1nnc(-c2ccc(C)c(-c3ccc(C(=O)Nc4ccc(NS(C)(=O)=O)cc4)cc3)c2)o1 [GW702865], the “%Inh” value (MKK7) was 0%, the “%Inh” value (MKNK1) was 0% and the “%Inh” value (MKNK2) was 0%. The “%Inh” value (MLCK) was 12%, the “%Inh” value (MLK1) was 5% and the “%Inh” value (MLK2) was 0%. For the same molecule, the “%Inh” value (MLK3) was 7%, the “%Inh” value (MRCKA) was 0% and the “%Inh” value (MRCKB) was 0%. For the same molecule, the “%Inh” value (MST1R) was 13%.
In the case of Cc1c2ccc(N(C)c3ccnc(Nc4cccc(S(N)(=O)=O)c4)n3)cc2nn1Cc1ccccc1.Cl.Cl [GW787226], the “%Inh” value (MKK7) is reported as 15%, the “%Inh” value (MKNK1) is reported as 0% and the “%Inh” value (MKNK2) is reported as 0%. The “%Inh” value (MLCK) was 0%, the “%Inh” value (MLK1) was 0% and the “%Inh” value (MLK2) was 50%. The “%Inh” value (MLK3) was 26%, the “%Inh” value (MRCKA) was 0% and the “%Inh” value (MRCKB) was 0%. For the same molecule, the “%Inh” value (MST1R) was 0%.
